Screens as filed in PubChem.
A549 viability: kills or reduces viability of A549 cells in Nrf2 counter-screen; Potency, µM (titrated, usually from 46 µM), for the others: at the highest dose activity change, negative = cytotoxicity, actives largely listed as inhibitors; AID 504648; 0.16% of 390,000 active; A549 ARE-Fluc cells, CellTiter-Fluor viability, 18-24 h; note: % is set by controls: 0 for no effect and ±100 for the full control effect
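A549 ARE_Fluc cells in 5% FBS OPTI-MEM were exposed to compounds in concentration-response for 18-24 h at 37 deg C. Viability was read by CellTiter-Fluor fluorescence (Ex 405/Em 525) after 30 min, before the luciferase read.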
PINK1 modulator: PINK1 expression modulation; Potency, µM (highest dose often 76.6 µM), without a hit: at the highest dose activation (PINK1 increase), hits mostly activators; 0.2% of 410,000 active; AID 624263; PINK1 immunofluorescence, high-content cytometry, 24 h; active = well fitted activation curve with a large enough effect; inconclusive = small, poorly fitted or top-dose-only effect; cell line not stated here; note: % of control where 0% means no effect; nearly all actives have a fitted effect of over 65% in size
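Stable cell line treated 24 h with compounds at 5 concentrations (CCCP controls), then fixed and immunostained for PINK1 plus nuclear and cell stains; PINK1 immunofluorescence quantified by laser-scanning microplate cytometry.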
Nrf2 ARE act: Nrf2 pathway activation. AREc32 ARE-luciferase reporter (MCF7-derived line), luminescence, 24 h. Potency, µM (top dose mostly 46.1 µM), inactives show top-dose activation, usual class: activators. 0.31% of 410,000 active. AID 624171; note: % of control where 0% means no effect; nearly all actives have a fitted effect of over 65% in size
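ARE-driven firefly luciferase activity in AREc32 cells measured after a 24 hr compound exposure at 37 deg C, using Steady-Glo reagent and a 30 min room-temperature hold.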
Epigenetic reg: regulators of epigenetic silencing causing reporter derepression in mouse cells; murine LDR cells, GFP reporter derepression, 30 h; Potency, µM (series often up to 53.9 µM), for the others: top-dose GFP activation, usual class: activators; 0.2% of 280,000 active; note: % of control where 0% means no effect; nearly all actives have a fitted effect of over 60% in size
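Readout is the number of GFP-expressing murine LDR cells, counted by cytometry following washing. Cells were treated with compound for 30 h at 37 C; the stably integrated CMV-GFP locus is normally silent.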
Nrf2 inh: Nrf2 pathway inhibition; A549 ARE-Fluc reporter, luciferase luminescence, 18-24 h; Potency, µM (series often up to 46 µM), without a hit: at the highest dose activity change, negative = inhibition, actives largely listed as inhibitors; 2.1% of 360,000 active; note: % is set by controls: 0 for no effect and ±100 for the full control effect; nearly all actives have a fitted effect of over 60% in size
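Nrf2 function is reported as luminescence of an ARE-controlled luciferase in A549 cells. Compounds were tested at several concentrations, and a CellTiter-Fluor read on the same wells flagged cytotoxicity.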
* = called active by the depositor; ? = inconclusive; nt = not tested or not shown; [ ] = dose if it differs, or a comment. This is a sample that favours compounds with a hit; in the whole collection about 2.4% have one here. Unless noted, calls come from the whole dose curve; as a rule, active = well fitted curve in the direction sought with a large enough effect; inconclusive = small, poorly fitted or top-dose-only effect, or another doubt; inactive = no such curve, though single readings can be large; an effect the other way counts as inactive or inconclusive. Potency is the fitted concentration of half-maximal effect.

SMILES	A549 viability	PINK1 modulator	Nrf2 ARE act	Epigenetic reg	Nrf2 inh
Cc1cccc(C(=O)N2CCN(c3ncnc4c3cnn4-c3ccccc3)CC2)c1	-15%	1%	3%	-1%	18µM*
COc1ccc(N(CC(=O)NCCc2ccc(C)cc2)S(=O)(=O)c2c(C)noc2C)cc1	-19%	1%	2%	nt	23µM*
CN(C(=O)c1ccc(NC(=O)Cc2ccc([N+](=O)[O-])cc2)cc1)C1CCCC1	0%	1%	1%	nt	?
CCn1c(=O)c(C(=O)Nc2nc3ccccc3[nH]2)c(O)c2ccccc21	21µM*	?	8%	-1%	16µM*
CC(C)OC(=O)n1c(=S)oc2ccccc21	0%	0%[38.3 µM]	2%	0%	14%
COc1cccc(-c2cc(C(F)(F)F)nc(-n3cc(Cl)cn3)n2)c1	1%	-3%	0%	-1%	10µM*
COc1cc(N2CCCC2)c(OC)cc1/C=C1/NC(=S)NC1=O	-22%	?	2%	16µM*	-20%
Cn1c(=O)c2c(nc(Cl)n2CCOc2ccccc2)n(C)c1=O	4%	0%	0%	nt	26µM*
N#Cc1ccccc1NC(=O)CSc1nc(-c2ccccc2)cc(C(F)(F)F)c1C#N	0%	10%	0%	13µM*	-15%
CC(C)(C)OC(=O)N/N=C\c1ccc([N+](=O)[O-])s1	-7%	0%	11%	-2%	-13%
COc1cccc(-c2nnc(NC(=O)c3ccc(S(=O)(=O)N4CC(C)OC(C)C4)cc3)o2)c1 (configuration not stated)	-23%	2%	0%	1%	9.2µM*
Cc1nc([N+](=O)[O-])c(Br)n1CC(=O)c1ccc(Br)cc1	16µM*	-1%	14%	0%	23µM*
N/C(=N\OC(=O)c1cccc(Br)c1)c1ccccn1	1%	-2%	?	nt	?
Cc1cc(I)ccc1Nc1nc(NCCN2CCOCC2)nc(N2CCOCC2)n1	nt	0%	nt	nt	nt
CC(=O)Nc1ccc(S(=O)(=O)N2CCN(c3cc4c(cc3[N+](=O)[O-])n(C)c(=O)n4C)CC2)cc1	4%	5%[38.3 µM]	4%	0%	16µM*
CCN(Cc1ccncc1)Cc1ccc2c(c1)CN(C(=O)c1ccccc1-n1cccn1)CCO2	nt	0%	nt	nt	nt
CCCCCCC(=O)Nc1c(O)c2ccccc2[nH]c1=O	-5%	0%	3%	0%	?
Cc1cc(Cl)ccc1OC(C)C(=O)N1CCCN(C(=O)C(C)Oc2ccc(Cl)cc2C)CC1 (configuration not stated)	?	2%	5%	0%	16µM*
O=[N+]([O-])c1c(NCCO)cc(N2CCC3(CC2)OCCO3)c2nonc12	9.2µM*	3%	0%	-2%	-18%
COc1ccc(OC)c(CN2CCOc3ccc(C(O)c4cccnc4)cc3C2)c1 (configuration not stated)	nt	0%	nt	nt	nt
Cc1oc(-c2ccccc2Cl)nc1CSCC(=O)N1CCCC1	-2%	0%	0%	-4%	?
CCSc1nn(CC(=O)Nc2cccc(Cl)c2)c(N)c1S(=O)(=O)c1ccc(OC)cc1	?	?	-2%	-4%	18µM*
Cc1ccc(CSc2nnc(SCC(=O)N/N=C/C=C/c3ccco3)s2)cc1	-2%	7%	16%	3%	10%
CC(C)(C)C(=O)NC(=S)NNC(=O)c1ccncc1	2%	4%	0%	-1%	?
CCN1C(=NCCOC)N[C@@H](CCc2ccccc2)[C@H](C(=O)OC)[C@H]1C	-3%	1%	0%	nt	12%
SMILES	A549 viability	PINK1 modulator	Nrf2 ARE act	Epigenetic reg	Nrf2 inh
FC(F)(F)c1cccc(NC(=S)NC2CCCC2)c1	3%	?	0%[9.22 µM]	0%	?
CCOC(=O)c1sc(NC(=O)c2cc3n(n2)C(C(F)(F)F)CC(c2cccs2)N3)c(C(=O)OCC)c1C (configuration not stated)	13%	1%	-1%	-2%	nt
O=C(Nc1nc(-c2ccccn2)cs1)c1ccc([N+](=O)[O-])o1	-6%	-2%	11µM*	-1%	5%
Cc1nc2ccccc2c2oc(C(=O)Nc3ccc4c(c3)OCCO4)cc12	-29%	?	1%	8%	23µM*
COc1cc(-c2nnc(NC(=O)CCS(=O)(=O)c3ccc(F)cc3)o2)cc(OC)c1OC	-7%	8%	25%	nt	-2%
O=C(CNC(=O)c1ccccc1)OC(Cc1ccccc1)C(=O)Nc1cc(C(F)(F)F)ccc1Cl (configuration not stated)	2%	nt	nt	nt	-3%
Cc1cc(C(=O)NCC2CCC3(CCN(Cc4cccc(F)c4F)CC3)O2)n(C)n1 (configuration not stated)	nt	-1%	nt	nt	nt
CC(C)(C)C(=O)NCCCc1nc2ccccc2n1CCCOc1ccc(Cl)cc1	?	-2%	2%	-1%	23µM*
CCOC(=O)c1ccc(NS(=O)(=O)c2ccc(SC)cc2)cc1	?	5%[38.3 µM]	0%	-1%	23µM*
Cc1cc(N2CCCC2)nc2ccc(NC(=S)NCCCN3CCC(C)CC3)cc12	9.2µM*	1%	12%	-2%	-1%
O=C(Cc1cccs1)N/N=C/C=C\c1ccco1	-5%	1%	11µM*	3%	?
C(=C\c1nc(N2CCCCCC2)c2ccccc2n1)/c1ccccc1	?	35µM*	12%	3%	?
O=C(NC1CCCCC1)C(c1ccccc1)N1CCC2(CC1)OCCO2 (configuration not stated)	-3%	1%	0%	0%	-5%
O=C(c1cccs1)N1CCN(c2nc3ccccc3s2)CC1	1%	1%	0%	nt	?
COc1ccc(OC)c(-c2csc(NC(=O)Cn3[nH]c(=O)c4ccccc4c3=O)n2)c1	-17%	5%	2%	?	10µM*
CCC(C)(C)c1ccc(OCCCC[n+]2ccc(C)cc2)c(C(C)(C)CC)c1	?	-3%	-3%	5%	13µM*
CCOC(=O)C1C(=O)C=C(/C=C/c2ccc(N(C)C)cc2)CC1c1ccccc1 (configuration not stated)	-6%	?	0%	22µM*	1%
O=C(Nc1ccc2oc(=O)ccc2c1)c1ccc(-c2cccc([N+](=O)[O-])c2)o1	?	-1%	4%	9%	23µM*
Cc1oc2c(C)c3oc(=O)c(CC(=O)N4CCCCC4)c(C)c3cc2c1C	-4%	1%	0%	-4%	17%
